The panel holds about 83,000 compounds, 20% with a hit somewhere; the sample as a whole holds those more often.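 48-hour exposure, single concentration, 96-well plates; percent growth endpoint where 0 means no net growth. Active: below 10.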 A number with no mark means an inactive call. Calls of active or inactive are those of the source.
Columns and labels:
Test in all cases: NCI-60 one-dose screen, 48 h (100 = growth as untreated, 0 = no growth, -100 = all killed)
Conditions in all cases: 10 µM unless noted
NCI-H23 lung = system: NCI-H23 lung
NCI-H226 lung = system: NCI-H226 lung
NCI-H322M lung = system: NCI-H322M lung
NCI-H460 lung = system: NCI-H460 lung
HOP-92 NSCLC = system: HOP-92 NSCLC
NCI-H522 lung = system: NCI-H522 lung
A549/ATCC NSCLC = system: A549/ATCC NSCLC
786-0 renal = system: 786-0 renal
COLO 205 colon = system: COLO 205 colon
DU-145 prostate = system: DU-145 prostate
K-562 leukemia = system: K-562 leukemia
MALME-3M melanoma = system: MALME-3M melanoma
MDA-MB-231 breast = system: MDA-MB-231 breast
RXF 393 renal = system: RXF 393 renal
SF-268 CNS = system: SF-268 CNS
SF-295 CNS = system: SF-295 CNS
SF-539 CNS = system: SF-539 CNS
UACC-257 melanoma = system: UACC-257 melanoma
M14 melanoma = system: M14 melanoma
HOP-62 NSCLC = system: HOP-62 NSCLC

Which results are given for `CCN1c2ccccc2C(Cl)(c2ccc(N(C)C)cc2)c2ccccc21`?
growth (NCI-H23 lung): 33.8%; growth (NCI-H226 lung): 88.2%; growth (NCI-H322M lung): 116%; growth (NCI-H460 lung): 66%; growth (HOP-92 NSCLC): 59.6%; growth (NCI-H522 lung): 64.2%; growth (A549/ATCC NSCLC): 82.9%; growth (786-0 renal): 75.8%; growth (COLO 205 colon): 75.5%; growth (DU-145 prostate): 74.1%; growth (K-562 leukemia): 60.8%; growth (MALME-3M melanoma): 9.82% (active); growth (MDA-MB-231 breast): 70.3%; growth (RXF 393 renal): 59.4%; growth (SF-268 CNS): 54.2%; growth (SF-295 CNS): 88.4%; growth (SF-539 CNS): 93.7%; growth (UACC-257 melanoma): 70.3%; growth (M14 melanoma): 72.9%

Which results are given for `COc1ccc(C2=C(c3cn(C)c4ccccc34)C(=O)OC2)cc1OC`?
growth (NCI-H23 lung): 54.6%; growth (NCI-H226 lung): 70.3%; growth (NCI-H322M lung): 65.5%; growth (NCI-H460 lung): 29.6%; growth (HOP-92 NSCLC): 16.4%; growth (NCI-H522 lung): 13.3%; growth (A549/ATCC NSCLC): 42.3%; growth (786-0 renal): 41.2%; growth (COLO 205 colon): 12.6%; growth (DU-145 prostate): 48.7%; growth (K-562 leukemia): 18%; growth (MALME-3M melanoma): 35.4%; growth (MDA-MB-231 breast): 49.8%; growth (RXF 393 renal): -7.01% (active); growth (SF-268 CNS): 52.1%; growth (SF-295 CNS): 23%; growth (SF-539 CNS): -12.2% (active); growth (UACC-257 melanoma): 79.7%; growth (M14 melanoma): 50%

`CCOC(=O)CCC[P+](c1ccccc1)(c1ccccc1)c1ccccc1` was tested. Which growth (NCI-H226 lung) did it give?
Its growth is 108%.

What about the growth (NCI-H322M lung) of the same molecule?
Its growth is 96.4%.

And the growth (HOP-62 NSCLC)?
Its growth is 99.8%.

And the growth (NCI-H460 lung)?
The growth was 82.2%.

What about the growth (HOP-92 NSCLC) of the same molecule?
Its growth is 71.4%.

And the growth (NCI-H522 lung)?
The growth was 63.1%.

What about the growth (A549/ATCC NSCLC) of the same molecule?
The growth was 90.7%.

And the growth (786-0 renal)?
The growth was 101%.

And the growth (COLO 205 colon)?
Its growth is 71.6%.

And the growth (DU-145 prostate)?
The growth was 90%.

What about the growth (K-562 leukemia) of the same molecule?
Its growth is 57.9%.

And the growth (MALME-3M melanoma)?
The growth was 75.4%.

And the growth (MDA-MB-231 breast)?
Its growth is 80.9%.

And the growth (RXF 393 renal)?
The growth was 108%.

What about the growth (SF-268 CNS) of the same molecule?
The growth was 83.2%.

And the growth (SF-295 CNS)?
The growth was 105%.

And the growth (SF-539 CNS)?
Its growth is 89.5%.

And the growth (UACC-257 melanoma)?
Its growth is 27.2%.

And the growth (M14 melanoma)?
The growth was 87.9%.

`O=C(CCNCc1ccccc1)c1ccccc1` was tested. Which growth (NCI-H23 lung) did it give?
Its growth is 106%.

And the growth (NCI-H226 lung)?
The growth was 102%.

And the growth (NCI-H322M lung)?
Its growth is 110%.

And the growth (NCI-H460 lung)?
Its growth is 110%.

And the growth (HOP-92 NSCLC)?
Its growth is 120%.

And the growth (NCI-H522 lung)?
The growth was 101%.

And the growth (A549/ATCC NSCLC)?
Its growth is 101%.

What about the growth (786-0 renal) of the same molecule?
Its growth is 108%.

And the growth (COLO 205 colon)?
The growth was 111%.

What about the growth (DU-145 prostate) of the same molecule?
Its growth is 105%.

What about the growth (K-562 leukemia) of the same molecule?
Its growth is 108%.

What about the growth (MALME-3M melanoma) of the same molecule?
The growth was 104%.

And the growth (MDA-MB-231 breast)?
Its growth is 121%.

And the growth (RXF 393 renal)?
The growth was 116%.

And the growth (SF-268 CNS)?
Its growth is 108%.

What about the growth (SF-295 CNS) of the same molecule?
The growth was 90%.

What about the growth (SF-539 CNS) of the same molecule?
Its growth is 98.1%.

What about the growth (UACC-257 melanoma) of the same molecule?
The growth was 102%.

What about the growth (M14 melanoma) of the same molecule?
The growth was 105%.

How did the growth (NCI-H23 lung) turn out when `CCN(CC)CCS(=O)(=O)CCNc1ccnc2cc(Cl)ccc12` was run?
The growth was -18.4% (active).

What about the growth (NCI-H226 lung) of the same molecule?
The growth was 30.1%.

And the growth (NCI-H322M lung)?
Its growth is 56.8%.

What about the growth (NCI-H460 lung) of the same molecule?
The growth was 2.87% (active).

And the growth (HOP-92 NSCLC)?
Its growth is 26.4%.

What about the growth (NCI-H522 lung) of the same molecule?
The growth was -50.5% (active).

What about the growth (A549/ATCC NSCLC) of the same molecule?
Its growth is 71.9%.

What about the growth (786-0 renal) of the same molecule?
Its growth is 10.2%.

And the growth (COLO 205 colon)?
Its growth is -44.5% (active).

What about the growth (DU-145 prostate) of the same molecule?
The growth was -24% (active).

What about the growth (K-562 leukemia) of the same molecule?
Its growth is 7.87% (active).

And the growth (MALME-3M melanoma)?
The growth was 1.04% (active).

What about the growth (MDA-MB-231 breast) of the same molecule?
Its growth is -2.95% (active).

And the growth (RXF 393 renal)?
Its growth is -17.2% (active).

What about the growth (SF-268 CNS) of the same molecule?
Its growth is 4.55% (active).

And the growth (SF-295 CNS)?
The growth was 25.9%.

What about the growth (SF-539 CNS) of the same molecule?
Its growth is -2.68% (active).

And the growth (UACC-257 melanoma)?
Its growth is 59%.

What about the growth (M14 melanoma) of the same molecule?
The growth was -10.5% (active).

With `Cc1ccc(-c2cc(-c3ccc(C)cc3)nc(N3CCN(CCNc4ccnc5cc(Cl)ccc45)CC3)n2)cc1` as the molecule, how does the growth (NCI-H23 lung) read?
The growth was 41.7%.

What about the growth (NCI-H226 lung) of the same molecule?
The growth was 18%.

What about the growth (NCI-H322M lung) of the same molecule?
The growth was 55.7%.

And the growth (NCI-H460 lung)?
Its growth is 6.78% (active).

What about the growth (HOP-92 NSCLC) of the same molecule?
The growth was -12.7% (active).

What about the growth (NCI-H522 lung) of the same molecule?
Its growth is 59.6%.

What about the growth (786-0 renal) of the same molecule?
Its growth is -38.8% (active).

What about the growth (COLO 205 colon) of the same molecule?
The growth was 10.9%.

What about the growth (DU-145 prostate) of the same molecule?
The growth was 21.5%.

What about the growth (K-562 leukemia) of the same molecule?
Its growth is 27.7%.

What about the growth (MALME-3M melanoma) of the same molecule?
The growth was -45.9% (active).

What about the growth (MDA-MB-231 breast) of the same molecule?
The growth was 18.6%.

What about the growth (RXF 393 renal) of the same molecule?
Its growth is -14.5% (active).

And the growth (SF-268 CNS)?
The growth was 28.2%.

What about the growth (SF-295 CNS) of the same molecule?
Its growth is 94.9%.

And the growth (SF-539 CNS)?
Its growth is 7.85% (active).

And the growth (UACC-257 melanoma)?
Its growth is 40.8%.

What about the growth (M14 melanoma) of the same molecule?
The growth was -2.46% (active).

Which growth (NCI-H23 lung) does the source give for `O=C(O)CSCc1nnc2n(Cc3ccccc3)c(=O)c3c4c(sc3n12)CCCC4` here?
Its growth is 90.8%.

What about the growth (NCI-H226 lung) of the same molecule?
Its growth is 87.2%.

What about the growth (NCI-H322M lung) of the same molecule?
Its growth is 101%.

And the growth (HOP-92 NSCLC)?
The growth was 74.5%.

What about the growth (NCI-H522 lung) of the same molecule?
The growth was 63.7%.

What about the growth (A549/ATCC NSCLC) of the same molecule?
The growth was 93.7%.

What about the growth (786-0 renal) of the same molecule?
The growth was 132%.

What about the growth (COLO 205 colon) of the same molecule?
The growth was 88.2%.

What about the growth (DU-145 prostate) of the same molecule?
Its growth is 114%.

What about the growth (K-562 leukemia) of the same molecule?
The growth was 78.6%.

And the growth (MALME-3M melanoma)?
The growth was 112%.

What about the growth (MDA-MB-231 breast) of the same molecule?
The growth was 83.5%.

And the growth (RXF 393 renal)?
Its growth is 88.5%.

And the growth (SF-268 CNS)?
The growth was 112%.

And the growth (SF-295 CNS)?
The growth was 57.9%.

And the growth (SF-539 CNS)?
Its growth is 101%.

What about the growth (UACC-257 melanoma) of the same molecule?
Its growth is 104%.

And the growth (M14 melanoma)?
The growth was 158%.

How did the growth (NCI-H23 lung) turn out when `CCN(CC)CCCC(C)Nc1c2ccc(C)cc2nc2ccc(OC)cc12` (centres undefined) was run?
The growth was 41.8%.

What about the growth (NCI-H226 lung) of the same molecule?
The growth was 42.4%.

What about the growth (NCI-H322M lung) of the same molecule?
Its growth is 10.9%.

And the growth (NCI-H460 lung)?
The growth was -44.3% (active).

And the growth (HOP-92 NSCLC)?
The growth was 40.8%.

What about the growth (NCI-H522 lung) of the same molecule?
Its growth is 51.1%.

And the growth (A549/ATCC NSCLC)?
The growth was 14.7%.

And the growth (786-0 renal)?
The growth was 33%.

What about the growth (COLO 205 colon) of the same molecule?
The growth was -40.4% (active).

What about the growth (DU-145 prostate) of the same molecule?
Its growth is 4.05% (active).

And the growth (K-562 leukemia)?
The growth was 4.22% (active).

What about the growth (MALME-3M melanoma) of the same molecule?
Its growth is 53.3%.

What about the growth (MDA-MB-231 breast) of the same molecule?
Its growth is 41.9%.

What about the growth (RXF 393 renal) of the same molecule?
Its growth is 23.7%.

And the growth (SF-268 CNS)?
The growth was 39.4%.

What about the growth (SF-295 CNS) of the same molecule?
Its growth is 8.67% (active).

What about the growth (SF-539 CNS) of the same molecule?
The growth was 10.2%.

What about the growth (UACC-257 melanoma) of the same molecule?
Its growth is -76% (active).

What about the growth (M14 melanoma) of the same molecule?
The growth was -10.2% (active).

What does the source list for `CC1(C)C(=NO)C(C)(C)C1=NO`?
growth (NCI-H23 lung): 111%; growth (NCI-H226 lung): 103%; growth (NCI-H322M lung): 99.6%; growth (NCI-H460 lung): 105%; growth (HOP-92 NSCLC): 88.7%; growth (NCI-H522 lung): 94.1%; growth (A549/ATCC NSCLC): 103%; growth (786-0 renal): 110%; growth (COLO 205 colon): 116%; growth (DU-145 prostate): 114%; growth (K-562 leukemia): 98.8%; growth (MALME-3M melanoma): 116%; growth (MDA-MB-231 breast): 123%; growth (RXF 393 renal): 112%; growth (SF-268 CNS): 103%; growth (SF-295 CNS): 108%; growth (SF-539 CNS): 117%; growth (UACC-257 melanoma): 95.4%; growth (M14 melanoma): 99.5%

Reference: PubChem BioAssay (NCI)
